According to PubChem BioAssay AID1362 (SRMLSC, 2008):
The whole screen tested about 190,000 compounds, of which about 4,000 (2.1%) were called active. Cut-off read from the data, not from the text of the source: active = inhibition above about 58%; inactive = the rest, inconclusive results apart; tested in S. cerevisiae. Only a selection was taken, and actives are over-represented in it overall.

Assay: growth inhibition of WT strain, primary screen, mitochondrial fusion inhibitor project, WT and mutant strains, chemical genetic (AID 1362)
Details: mitochondrial fusion phenotypic screen, at 10 µM
[1] = WT strain, growth inhibition, stronger effect = higher value

Row | Structure (SMILES) | inhibition [1] | inhibition (mutant strain inhibition) [%]
1 | COC(=O)Cc1nc2ccccc2[nH]1 | 16.6% (inactive) | 14
2 | NC(=O)COC(=O)c1cc(S(=O)(=O)N2CCN(c3ccccc3)CC2)ccc1Cl | -11% (inactive) | 6.11
3 | CC(=O)Nc1cccc(-c2cnc3ccccc3n2)c1 | 13.3% (inactive) | 9.81
4 | CCNC(=S)NNC(=O)c1ccc2ncccc2c1 | -18.5% (inactive) | -0.98
5 | CCN(CC)C(=O)Cn1cc(S(=O)(=O)CC(=O)NCc2ccc3c(c2)OCO3)c2ccccc21 | -10.5% (inactive) | 4.73
6 | CS(=O)(=O)n1nc(-c2ccco2)nc1N | -0.21% (inactive) | -16.1
7 | OC(COc1ccc(CN2CCSCC2)cc1)CN1CCCCC1 (stereo not given) | -6.41% (inactive) | 3.34
8 | COc1ccc(-c2cc(C3CCN(c4ncccc4[N+](=O)[O-])CC3)[nH]n2)cc1 | 72.2% (active) | 40.6
9 | CC1=CC2=NC(=O)CC(C)(C(=O)N(CC(=O)NC(C)(C)C)Cc3ccccc3)N2C=C1 (stereo not given) | -18.1% (inactive) | -9.57
10 | COc1ccccc1Oc1ccc(S(=O)(=O)Nc2cccnc2)cc1 | 7.74% (inactive) | 7.52
11 | CN(CCc1cn[nH]c1)C(=O)CC1C(=O)NCCN1Cc1cccc(Oc2ccccc2)c1 (stereo not given) | 0.86% (inactive) | 0.64
12 | COc1ccccc1CC(=O)Nc1ccc([N+](=O)[O-])cc1OC | -6.53% (inactive) | -1.24
13 | O=C(OCC(=O)N1CCOCC1)c1ccc(N2CCOCC2)c([N+](=O)[O-])c1 | -7.83% (inactive) | -1.16
14 | CCCCn1c(=S)[nH]c2ccccc2c1=O | 4.59% (inactive) | 8.61
15 | COc1cc(NC(=O)CN(C)S(=O)(=O)c2ccc3nc(C)sc3c2)cc(OC)c1 | 5.19% (inactive) | 4.68
16 | O=C(CCCN1C(=O)/C(=C/c2ccco2)SC1=S)Nc1ccccc1 | 1.95% (inactive) | -17.3
17 | CCOc1cccc(OCCCOc2cccc3cccnc23)c1 | 60.8% (active) | 26
18 | Cn1c(SCc2c(F)cccc2Cl)nnc1-c1cnccn1 | 4.78% (inactive) | -6.62
19 | CCCNC(=O)Nc1ccccc1C(=O)Nc1ccc(OC)cc1 | -0.69% (inactive) | -0.17
20 | Clc1cccc(-c2nc(NCC3CCCO3)c3ccccc3n2)c1 (stereo not given) | 74.2% (active) | 68.9
21 | CCc1ccc(NC(=O)CSc2nnc(-c3cnccn3)n2Cc2ccco2)cc1 | 6.65% (inactive) | 10.6
22 | COc1ccc(OC)c(C(=O)c2coc3ccc(O)c(CN4CCOCC4)c23)c1 | 7.31% (inactive) | -1.21

Row | Structure (SMILES) | inhibition [1] | inhibition (mutant strain inhibition) [%]
23 | COc1ccccc1NC(=S)N1CCC(NC(=O)C23CC4CC(CC(C4)C2)C3)CC1 | -5.17% (inactive) | 19
24 | CCCCN(CC(=O)NC(C)(C)C)C(=O)C(=O)Nc1ccc2c(c1)OCCO2 | -14.6% (inactive) | 11
25 | CC(C)C(=O)NCc1cc(-c2ccc(Cl)cc2)no1 | 1.64% (inactive) | -1.57
26 | CCOc1cc(CNn2c(C)nnc2SCC(=O)NC(C)(C)C)ccc1OCC(=O)NC(C)(C)C | -19.6% (inactive) | 0.2
27 | O=C(COc1ccccc1[N+](=O)[O-])NC1CC1 | -0.95% (inactive) | 8.16
28 | COc1ccnc(Oc2ccccc2)c1-c1ncn[nH]1 | 3.65% (inactive) | 2.35
29 | COCCCNC(=S)N(Cc1ccccc1)Cc1ccc(F)cc1 | 31.2% (inactive) | 41.6
30 | Cc1ccc(-c2csc(NC(=O)c3cnccn3)n2)cc1C | -10.3% (inactive) | 14.6
31 | CC(C)(C)c1ccc(Oc2ccc(N)cc2)cc1 | 54.8% (inactive) | 38
32 | Cc1ccc(/C=N/NC(=O)COc2ccccc2-c2ccccc2)cc1 | 93.7% (active) | 20.8
33 | COc1ccc(Cn2c(-c3ccc(Cl)cc3)c[n+]3ccccc23)cc1 | 65.1% (active) | 49.9
34 | CCn1c(SCC(=O)Nc2cc(C)c(Cl)cc2OC)nnc1-c1ccco1 | 23% (inactive) | 32.2
35 | CN(C)c1ccnc2sc(C(=O)c3ccccc3)c(N)c12 | 38.8% (inactive) | 22.2
36 | Cc1cc(C)cc(NC(=S)NCc2ccc(F)cc2)c1 | 42.3% (inactive) | 3.44
37 | OC(c1nnc(-c2ccccc2)o1)c1cccs1 (stereo not given) | -15.8% (inactive) | 5.68
38 | COc1ccccc1CSc1nc2ccccc2[nH]1 | -4.85% (inactive) | -2.06
39 | CCC(C)(C)NC(=O)CN(C(=O)CCC(=O)Nc1cc(C)ccn1)c1ccc2c(c1)OCCO2 | 3.35% (inactive) | -3.2
40 | COc1ccc(N2CCN(CCNC(=O)CCN3C(=O)COc4ccccc43)CC2)cc1 | -0.99% (inactive) | 42.7
41 | Cc1cc(C(F)F)n2nc(C(=O)Nc3ccc(S(=O)(=O)NC45CC6CC(CC(C6)C4)C5)cc3)nc2n1 | -1.63% (inactive) | -19.6
42 | Cc1ccc(CN(Cc2cccnc2)C(=S)Nc2cc(Cl)ccc2C)cc1 | 65.8% (active) | 29.6
43 | Cc1ccc(Sc2cc(N3CCOCC3)nc(-c3ccccc3)n2)cc1 | -0.33% (inactive) | 3.68
44 | CCC1(C)Cc2c(sc3nnn(CC(=O)Nc4ccc(Cl)cc4)c(=O)c23)CO1 (stereo not given) | 6.37% (inactive) | 8.2

Row | Structure (SMILES) | inhibition [1] | inhibition (mutant strain inhibition) [%]
45 | COc1cc(/C=N/O)cc(Br)c1OS(=O)(=O)c1ccc(C)cc1 | 71.3% (active) | 30.6
46 | Cc1occc1C(=O)N1CCCc2ccccc21 | -3.43% (inactive) | -8.66
47 | N#Cc1cccc(Nc2c3c(nc4ccccc24)CCCC3)c1 | -0.59% (inactive) | 6.35
48 | CCOC(=O)C1CCN(c2ncnc3c2c(-c2ccccc2)cn3-c2ccc(C)cc2)CC1 | 14.7% (inactive) | 15.5
49 | O=C(/C(=N\O)n1cncn1)c1ccc(Br)cc1Br | 86.5% (active) | -4.91
50 | O=C(/C=C/c1ccc(F)cc1)NCCNC(=O)/C=C/c1ccc(F)cc1 | 8.8% (inactive) | -17
51 | CN(C)S(=O)(=O)N1CCN(c2ccc([N+](=O)[O-])cc2)CC1 | -1.29% (inactive) | -1.53
52 | N#CCCN(CCC#N)c1nnc(-c2ccccc2)s1 | 73.6% (active) | -2.41
53 | Clc1ccc(-c2ncc3ccccn23)c(Cl)c1 | 24.3% (inactive) | 2.24
54 | CC1=NNC(=O)C1CCC(=O)N/N=C\c1ccc(Cl)c(Cl)c1 (stereo not given) | -6.04% (inactive) | 2.78
55 | CC1(C)C2CCC1(C)C(OC(=O)c1ccc(O)cc1)C2 (stereo not given) | 94.2% (active) | 81.9
56 | Cc1c(Cl)cccc1NC(=O)CC1SC(=NCC2CCCO2)NC1=O (stereo not given) | -15.1% (inactive) | 19
57 | Cc1ccc(NC(=O)C(=O)NCC2CCN(C(=O)c3cccc([N+](=O)[O-])c3)CC2)cc1 | 2.01% (inactive) | -12.9
58 | CCCCCN(C(=O)NC(=O)Nc1cccc(C)c1C)S(C)(=O)=O | -2.53% (inactive) | 12
59 | CCN(C(=O)CN1CCN(Cc2ccccc2)CC1)c1c(N)n(Cc2ccccc2)c(=O)[nH]c1=O | -4.65% (inactive) | 11.9
60 | COc1ccc(Nc2cc(C)nc(-n3nc(C)cc3C)n2)cc1 | 76.8% (active) | 68.7
61 | CC(C)CC(COCc1ccc(Cl)cc1)N1CCN(C(=O)c2ccc(C(F)(F)F)cc2)CCC1=O (stereo not given) | 35.7% (inactive) | 0.99
62 | CCn1c(-c2ccncc2)n[nH]c1=S | 5.96% (inactive) | 13.5
63 | COCCN(C(=O)c1ccco1)c1nnc(-c2ccc(OC)cc2)s1 | -4.3% (inactive) | -8.85
64 | COC(=O)C1=C(C)NC(=O)/C1=C/c1ccc(CNS(=O)(=O)c2ccc(C)cc2)o1 | -8.5% (inactive) | 0.18
65 | CSCCC(=O)N1CCCC(CNC(=O)c2ccccc2Cl)C1 (stereo not given) | 0.33% (inactive) | -1.81
66 | Cc1ccc(NC(=S)N(CCN2CCCCC2)Cc2ccco2)cc1C | 8.12% (inactive) | 24.1

Row | Structure (SMILES) | inhibition [1] | inhibition (mutant strain inhibition) [%]
67 | CCN1CCC2(CCN(Cc3cn[nH]c3-c3ccc(OC)c(F)c3)C2)C1 (stereo not given) | -2.46% (inactive) | -5.08
68 | O=C(NCc1ccccc1Cl)C1CCCO1 (stereo not given) | -11.3% (inactive) | 7.12
69 | CCCCCCCCc1c(O)nc(-n2[nH]c(C)c(CCO)c2=O)[nH]c1=O | -1.35% (inactive) | -2.06
70 | OC(CN=c1sc2ccccc2n1CC(O)COc1ccccc1)COc1ccccc1 (stereo not given) | 74.3% (active) | 39.9
71 | CCc1nc2ccccc2c(C(=O)NCc2ccc(OC)cc2)c1C | -7.63% (inactive) | -13.1
72 | CCc1cc(-c2n[nH]c(=S)n2CC(C)C)cs1 | 66.2% (active) | -0.18
73 | Cc1cc([N+](=O)[O-])nn1CCCC(=O)Nc1cccnc1Cl | -5.91% (inactive) | -23.5
74 | Clc1ccccc1SCc1nc2ccccc2[nH]1 | 39.4% (inactive) | 35.4
75 | Cc1ccc(NC(=S)N(Cc2ccco2)C(C)c2cccs2)cc1 (stereo not given) | 75.8% (active) | 51.5
76 | Cc1ccc2nc(NCCCNC(=O)c3cnccn3)c(C#N)cc2c1 | 90.6% (active) | -2.29
77 | COc1ccc(NC(C)=O)cc1NC(=O)CN1CCN(C2c3ccccc3-c3ccccc32)CC1 | 60.1% (active) | 41.5
78 | Cc1ccc(NC(=O)c2csc3c2CCCC3)cc1 | 11.5% (inactive) | 21.5
79 | COC(=O)CNC(=O)c1ccc(OC2CCN(C(=O)C3CC3)CC2)cc1 | 1.17% (inactive) | 10.2
80 | S=C(NCc1ccc(Cl)cc1)NC12CC3CC(CC(C3)C1)C2 | -4.06% (inactive) | 3.59
81 | CCOC(=O)C1(C)NC(c2ccco2)C2C(=O)N(c3ccccc3)C(=O)C21 (stereo not given) | -2.53% (inactive) | -16.9
82 | CCOC(=O)N1CCN(Cc2nc3ccc([N+](=O)[O-])cc3c(=O)n2-c2cccc(OC)c2)CC1 | -16.2% (inactive) | 2.45
83 | COc1ccc(Cl)cc1NC(=O)CN(C)Cc1ccc(OC)c(OC)c1 | 13.3% (inactive) | 10.6
84 | O=C1COc2ccc(C(=O)COC(=O)C3CC(O)CN3S(=O)(=O)c3ccc(Cl)cc3)cc2N1 (stereo not given) | 7.83% (inactive) | 0.3
85 | Fc1ccccc1C(c1nnnn1Cc1ccc2c(c1)OCO2)N1CCN(Cc2ccccc2)CC1 (stereo not given) | 15.4% (inactive) | 18.9
